# In all, about 310,000 compounds went through this assay and about 14,000 (4.5%) showed an effect of 50% or more. Effects have a minus sign here. The sample holds strong results, similar compounds and a random draw of the others, so the mix is not that of the screen.
# Target: human ether-à-go-go-related gene (hERG) potassium channel (human, UniProt Q12809)
# Assay: primary screen, population patch clamp on CHO cells stably expressing hERG; higher = less effect of the substance
# Method: Briefly, Chinese hamster ovary (CHO) cells stably expressing the hERG channel were dislodged from tissue culture flasks and dispensed into PPC plates. […] During the recording, background leak currents were estimated by a 100 ms step to -80 mV from an initial holding potential of -70 mV and subtracted from the subsequent current measurement. The campaign was conducted in two phases using slight differences in recording protocol. In the first phase, the initial voltage pulse used a 100 ms step to -30 mV from a holding potential of -70 mV, a 2 s conditioning step to +25 mV, and a 2 s test step to -30 mV. During the second phase of the screen, the potential during the conditioning step was raised to +45 mV. In both phases of the campaign, a secondary voltage pulse was applied using the same parameters as the second phase initial pulse. The initial and secondary pulses were applied in the absence of compound, and upon application of 1 μM and 10 μM test concentrations. […]
# 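Note: peak tail current of the secondary pulse compared with the same well before compound.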
# Sequence of human ether-à-go-go-related gene (hERG) potassium channel (Q12809 whole entry, looked up): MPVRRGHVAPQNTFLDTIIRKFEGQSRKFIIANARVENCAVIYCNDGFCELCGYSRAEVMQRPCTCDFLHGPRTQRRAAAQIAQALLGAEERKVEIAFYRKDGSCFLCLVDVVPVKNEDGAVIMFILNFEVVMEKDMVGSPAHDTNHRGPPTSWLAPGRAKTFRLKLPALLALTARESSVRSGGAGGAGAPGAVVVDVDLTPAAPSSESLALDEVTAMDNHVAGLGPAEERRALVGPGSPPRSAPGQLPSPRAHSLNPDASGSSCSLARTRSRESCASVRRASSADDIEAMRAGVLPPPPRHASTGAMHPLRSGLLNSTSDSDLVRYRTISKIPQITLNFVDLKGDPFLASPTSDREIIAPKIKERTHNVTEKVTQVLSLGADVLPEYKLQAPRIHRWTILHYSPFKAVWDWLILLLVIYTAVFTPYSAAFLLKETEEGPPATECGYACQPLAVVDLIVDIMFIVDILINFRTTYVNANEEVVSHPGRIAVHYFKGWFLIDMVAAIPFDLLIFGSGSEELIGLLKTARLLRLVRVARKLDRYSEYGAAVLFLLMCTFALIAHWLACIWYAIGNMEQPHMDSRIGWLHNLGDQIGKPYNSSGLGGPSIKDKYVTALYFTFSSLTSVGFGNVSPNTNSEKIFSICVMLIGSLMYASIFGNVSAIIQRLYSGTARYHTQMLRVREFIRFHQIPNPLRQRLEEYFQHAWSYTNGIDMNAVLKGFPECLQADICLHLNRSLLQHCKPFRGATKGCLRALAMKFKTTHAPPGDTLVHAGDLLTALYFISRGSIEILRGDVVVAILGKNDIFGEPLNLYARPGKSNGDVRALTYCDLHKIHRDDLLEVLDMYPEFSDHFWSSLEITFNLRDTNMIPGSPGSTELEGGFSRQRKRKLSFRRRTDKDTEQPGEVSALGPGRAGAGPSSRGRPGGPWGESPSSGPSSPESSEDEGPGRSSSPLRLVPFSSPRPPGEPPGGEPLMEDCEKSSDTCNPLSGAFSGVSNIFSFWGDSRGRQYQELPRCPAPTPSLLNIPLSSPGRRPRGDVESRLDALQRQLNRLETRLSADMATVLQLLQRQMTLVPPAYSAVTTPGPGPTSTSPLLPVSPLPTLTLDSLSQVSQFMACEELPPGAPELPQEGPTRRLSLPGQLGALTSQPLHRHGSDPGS
row,Compound,"hERG current change (%, negative = inhibition) at 10uM"
1,COc1ccc(N2CCN(CCOc3ccc4c(C)cc(=O)oc4c3)CC2)cc1,-26.1%
2,N=c1c(C(=O)NCC2CCCO2)cc2c(=O)n3ccccc3nc2n1Cc1ccc(F)cc1 (stereo not shown),-80%
3,CCOC(=O)C1=C(C)NC(C)=C(C(=O)OCC)C1C(=O)OCC(=O)N1CCc2ccccc21,-1.82%
4,COc1ccc(C(=O)Nc2c(N)nc(SCC(=O)N3CCCCCC3)[nH]c2=O)cc1OC,0.918%
5,CCCn1c(SCC(=O)Nc2ccc3c(c2)OCCO3)nnc1-c1ccco1,-66.1%
6,COc1cc(CN2CCN(C(C)C)C(CCO)C2)ccc1OCc1ccccc1 (stereo not shown),-55.2%
7,CCn1nc(C)cc1C(=O)N1CCCC(N2CCN(c3cccc(Cl)c3)CC2)C1 (stereo not shown),-35%
8,COc1ccc(-c2nc(Cn3c(SCc4ccccc4F)nc4ccncc43)c(C)o2)cc1,4.5%
9,O=C(OCC(=O)c1ccc(Cl)s1)c1ccc(CO)cc1,-2.65%
10,CC(C)(C)NC(=O)CN(c1cccc([N+](=O)[O-])c1)S(=O)(=O)c1ccccc1,-11.5%
11,CCN(CC)CCCNC(=O)c1[nH]c2ccccc2c1Sc1ccc(Cl)cc1,-89.5%
12,Cn1cccc1-c1nc2ccccc2n1C,-1.23%
13,Cc1cccc(Cn2c(=O)c3c(nc4n3CCCN4Cc3ccccc3)n(C)c2=O)c1,-38.8%
14,CC[C@@H](C)C(NC(=O)OC(C)(C)C)c1cn([C@@H](Cc2ccc(O)cc2)C(=O)N2CCN(C(=O)OC(C)(C)C)CC2)nn1 (stereo partly shown),-70%
15,CC(C)N1CC(C(=O)Nc2ccc(Br)c(Cl)c2)CC1=O (stereo not shown),-2.34%
16,O=C(c1ccco1)N1CCN(S(=O)(=O)/C=C/c2ccccc2)CC1,-38.3%
17,CCOc1ccccc1NC(=O)COc1cccc(-n2cnnn2)c1,-27.2%
18,Cc1ccc(S(=O)(=O)CCC(=O)OCC(=O)c2c[nH]c3ccccc23)cc1,-8.93%
19,CC(NC(=O)c1ccccc1)c1nc2ccccc2n1Cc1ccc(C#N)cc1 (stereo not shown),-68.6%
20,Cc1cccc(C(=O)N2CCCC(CCC(=O)N3CCN(c4ccccn4)CC3)C2)c1C (stereo not shown),-17.3%
21,Cc1c(C)n2c(SCC(=O)NC3CCCCC3)nnc2[nH]c1=O,-8.13%
22,COc1ccc(NC(=O)CNC(=O)Cc2cccc3ccccc23)c(OC)c1,2.01%

row,Compound,"hERG current change (%, negative = inhibition) at 10uM"
1,COC(=O)COc1ccc2c(-c3cccc([N+](=O)[O-])c3)cc(=O)oc2c1,-31.8%
2,CC(=O)Nc1cccc(C(=O)Nc2ccccc2N2CCOCC2)c1,-0.962%
3,COc1ccc(CNC(=O)CCCOc2cc(=O)n(C)c3ccccc23)cc1,-19.2%
4,CSc1ncc(CN2CCc3c([nH]c4ccccc34)C2c2cccc(C)n2)cn1 (stereo not shown),-13.8%
5,O=C(O)C(=O)O.Oc1ccccc1NCC(O)Cn1ccc2ccccc21 (stereo not shown),13.4%
6,Cc1ccc(-c2noc(C3CCCN(C(=O)c4ccccc4)C3)n2)o1 (stereo not shown),-13.1%
7,CCn1c2ccccc2c2cc(N=C3SC(CC(=O)Nc4ccccc4OC)C(=O)N3CCOC)ccc21 (stereo not shown),-3.75%
8,O=C(NCc1nc2ccccc2[nH]1)C1=C[C@@H](c2ccccc2)C[C@@H](OCCCCO)O1,-46.5%
9,CCOc1ccc(NC(=O)C(CC(=O)O)Cc2ccccc2)cc1 (stereo not shown),5.94%
10,CCOC(=O)c1ccccc1NC(=O)c1c(O)[nH]c(=S)[nH]c1=O,15.6%
11,CN1C(=O)C(C)(C)c2cc(S(=O)(=O)N3CCCC(C(=O)NCc4ccc(Cl)cc4)C3)ccc21 (stereo not shown),-8.2%
12,CCS(=O)(=O)N1CCN(c2ccc([N+](=O)[O-])c(NCc3cccnc3)c2)CC1,-49.1%
13,O=C(Nc1ccc(F)cc1)N1CCN(c2ccc(F)cc2)CC1,-67.8%
14,CN1CCN(c2oc(-c3ccccc3)nc2S(=O)(=O)c2ccc(Br)cc2)CC1,-68.6%
15,Cc1cc(OC(=O)CCCNC(=O)OC(C)(C)C)c2c3c(c(=O)oc2c1)CCC3,-9.18%
16,O=C1c2ccc(Oc3ccc([N+](=O)[O-])cc3)cc2C(=O)N1CCO,-52.8%
17,Cc1cccc(CSc2nnc(CCNC(=O)OC(C)(C)C)o2)c1,-7.22%
18,CCOC(=O)C1(Cc2ccccc2)CCN(Cc2cccc3c2OCO3)CC1,-36.7%
19,C=CCn1c(SCn2nnc3ccccc3c2=O)nnc1C1CCCCC1,-14.1%
20,COc1cc(N)ccc1NC(=O)c1cc2ccccc2o1,13.1%
21,COc1cccc(CNC(=O)CCC2CCCN(C(=O)c3cc(C)[nH]n3)C2)c1 (stereo not shown),31.9%
